Assay results published in PubChem BioAssay AID2069 (Sanford-Burnham Center for Chemical Genomics, 2009).
Out of some 1,200 compounds screened, about 210 (18%) were called active. Not all results are given here. Unmarked numbers belong to inactive results. Rule as the data show it: active = inhibition above about 30%; inactive = the rest.

experiment: HTRF signal interference by compounds, confirmation, artefact control for SUMOylation inhibitor project, biochemical, uHTS (AID 2069); conditions: HTRF interference counterscreen, fluorescence, at 35 µM, stronger effect = higher value

Structure (SMILES)	inhibition
COC1=C(Nc2ccccc2)C(=O)c2ccccc2C1=O	-14.2%
Nc1ccc(-c2nc3ccc(N)cc3[nH]2)cc1	66.3% (active)
O=C(CC1CS(=O)(=O)CC1CC(=O)Oc1ccccc1F)Oc1ccccc1F (stereo not drawn)	5.6%
O=C(Nc1nccs1)c1cc(-c2ccco2)nc2ccccc12	22.2%
Cc1ccc(C(=O)NC(C)c2nc3ccccc3n2CC(=O)Nc2c(C)cc(C)cc2C)cc1 (stereo not drawn)	25.5%
C=CCn1c(NC(=O)c2ccc(Br)o2)c(S(=O)(=O)c2ccccc2)c2nc3ccccc3nc21	8.1%
Cc1ccccc1NC(=O)Cn1c(O)c(N=NC(=O)c2ccccc2O)c2ccccc21	11.2%
Cc1ccc(S(=O)(=O)C(C#N)c2nc3ccccc3nc2N2CC(C)OC(C)C2)cc1C (stereo not drawn)	4.8%
Cc1ccc2oc(-c3ccc(C)c(NC(=O)Cc4cccs4)c3)nc2c1	22.6%
CC1CCCCC1NC(=O)c1cc2c(=O)n3ccccc3nc2n1C (stereo not drawn)	57.8% (active)
O=[N+]([O-])c1cc([N+](=O)[O-])c2nonc2c1Nc1ccc(O)cc1	-10.7%
Cn1nccc1NC(=O)Nc1cccc(Br)c1	46.4% (active)
COc1ccc(C(=O)Nc2ccc(-c3nnn(CC(=O)NCc4ccco4)n3)cc2)cc1	26.7%
Oc1ccc(C2Nc3cccc4cccc(c34)N2)c(O)c1	-3.25%
CCCCCC(=O)Nc1ccc(-c2cn3cccnc3n2)cc1	49.3% (active)
CC(C)Cn1c(N)c(C(=O)NCc2cccs2)c2nc3ccccc3nc21	25.2%
COCC(C)N1C(=O)Cc2c1nc(N)c1c(N)nc(N3CCN(c4ccccc4F)CC3)c(C#N)c21 (stereo not drawn)	19.1%
N=c1c2cn[nH]c2nc(SCC(=O)c2ccc(Br)cc2)n1-c1ccc(Br)cc1	0.5%
COC(=O)c1c(NC(=O)COC(=O)c2ccc(NC(=O)CC#N)cc2)sc2c1CCCCC2	4.25%
Cc1cccc(C(=O)NC2C(=O)NNC2c2ccc(Cl)cc2)c1 (stereo not drawn)	-5.5%
Cc1oc(-c2ccc(F)cc2)cc1-c1nn2c(-c3ccoc3C)nnc2s1	-3.45%
O=C(Nc1ccccc1-c1nc2ccccc2s1)c1cccnc1Cl	64% (active)
CC(NC(=O)OC(C)(C)C)C(=O)Oc1ccc2ccc(=O)oc2c1 (stereo not drawn)	25.8%
COc1cc(NS(=O)(=O)c2ccc(NC(=S)NC(=O)/C=C/c3ccco3)cc2)ncn1	25.8%

Structure (SMILES)	inhibition
COc1ccc(-n2c3nc4ccccc4nc3c3c(=N)oc(C)nc32)cc1	-1.2%
C/C(=N\OCc1nc2ccccc2c(=O)n1/N=C/c1cc([N+](=O)[O-])ccc1O)c1ccccc1	-16.2%
Cc1oc2c(c(C)cc3oc(=O)c(CC(=O)N[C@@H](C)C(=O)O)c(C)c32)c1C	53.8% (active)
Cc1cccn2c(=O)c3cc(C(=O)NC4CCCCCC4)sc3nc12	31.1% (active)
O=C(c1ccc2c(c1)[nH]c(=S)n1c3ccccc3nc21)N1CCN(c2ncccn2)CC1	11.9%
Cc1cccc(NC(=S)Nc2cccc3ccccc23)c1	-3.85%
O=C(O)CCCN1C(=O)/C(=C/c2cn(-c3ccccc3)nc2-c2cccs2)SC1=S	4.55%
Oc1ccc(/C=N/Nc2cc(N3CCCC3)nc(N3CCCC3)n2)cc1O	42.8% (active)
Oc1ccc(NC(=S)Nc2ccc(O)cc2)cc1	19.6%
Cc1ccc(NC(=O)Cn2c(=O)oc3cc(S(=O)(=O)N4CCC(C)CC4)ccc32)cc1C	-3.55%
COc1cc(OC)c2c(O)c3c(c(-c4c5c(c(O)c6c(OC)cc(OC)cc46)CO[C@@H](C)[C@H]5O)c2c1)[C@H](O)[C@H](C)OC3	11%
CC(=O)C1=C(C)OC2(O)c3ccccc3C(=O)C12O (stereo not drawn)	-21.7%
Cc1cc(/C=C2\SC(=S)NC2=O)c(C)[nH]1	3.5%
Cc1nnc(Sc2cc(NCCCO)c([N+](=O)[O-])c3nonc23)s1	-3.2%
CCCCn1c(NC(=O)c2ccccc2Cl)c(C#N)c2nc3ccccc3nc21	20.8%
CC(NC(=O)Nc1ccc(O)cc1)(C(F)(F)F)C(F)(F)F	1.45%
Cc1cc(=O)[nH]c(SCC(=O)c2ccc(O)c(O)c2)n1	7.45%
CCOC(=O)Cn1c2ccc(OC)cc2c2nc3ccccc3nc21	53.6% (active)
COc1ccc(C2C(C(C)=O)=C(O)C(=O)N2C)c(OC)c1 (stereo not drawn)	-3.35%
Cc1ccc(S(=O)(=O)C(C#N)c2nc3ccccc3nc2N2CCCC2)cc1 (stereo not drawn)	-7.1%
CCOc1ccc2c(c1)C(NC(C)=O)C(=O)N2CCN1CCOCC1 (stereo not drawn)	37.8% (active)
CN(C)C=Nc1ccc2nn(-c3ccccc3)nc2c1	58.8% (active)
S=c1[nH]nc(-c2cc(-c3ccco3)[nH]n2)n1-c1ccccc1Cl	0.75%
CNc1nnc(-c2cc3ccccc3oc2=O)s1	23.1%

Structure (SMILES)	inhibition
O=C(O)CSc1cc(C(=O)c2ccccc2O)cn2c(=O)c3c(-c4ccccc4)csc3nc12	7.6%
COc1cc2c(C#N)c(N3CCCC3)nc(N)c2c(N)n1	27.4%
CN(C)S(=O)(=O)c1cc(NC(=O)CNCc2ccccc2)ccc1Cl	-6%
CCOc1ccc(C2C=C(c3ccccc3)Nc3ncnn32)cc1 (stereo not drawn)	50.8% (active)
Cc1ccc(N/N=C2\CC(=O)c3ccccc32)cc1Cl	-12%
O=C(Nc1ccccc1F)Nc1cc(S(=O)(=O)N2CCOCC2)ccc1N1CCCC1	6.3%
CCc1ccc(S(=O)(=O)/N=C2\C=CC(=O)c3ccccc32)cc1	7.75%
Cc1c(C(=O)O)c(C(=O)O)nc2ccc(N3CCOCC3)cc12	7.75%
CCOC(=O)c1c(-c2ccccc2)oc2ccc(OC(C)C(=O)O)cc12 (stereo not drawn)	58.6% (active)
COC1=C(Nc2ccccc2OC)C(=O)c2ccccc2C1=O	-37.9%
S=C(Nc1ccc2nsnc2c1)NC1CCCCC1	10.2%
O=S(=O)(Nc1ccc(O)c2ccccc12)c1cccs1	-16.9%
COCCNC(=O)c1c(N)n(CCC2=CCCCC2)c2nc3ccccc3nc12	25.1%
CC(C)CC(=O)Nc1ccc(C(=O)Cn2nc(C(=O)O)c3ccccc3c2=O)cc1	-7.35%
CC(=O)c1ccc(NC(=S)Nc2cccc3ccccc23)cc1	14.1%
COc1ccccc1Oc1c(C)oc2c(CN3CCN(C)CC3)c(O)ccc2c1=O	30.4% (active)
COc1ccc(-c2nc(SCC(=O)Nc3cc(C)on3)n[nH]2)cc1	22.4%
COC(=O)c1ccccc1NC1=C/C(=N\S(=O)(=O)c2cccs2)c2ccccc2C1=O	1.7%
CC1=NN(c2ccccc2)C(=O)/C1=C\c1ccc(Br)s1	-10.7%
Nc1c(N2CCCC2)cc(Cl)c2nonc12	22.4%
COc1ccc(-c2ccnc3nc(/N=C/N(C)C)nn23)cc1	44.7% (active)
Cc1occc1C(=O)N1CCN(c2ccccc2)CC1	0.55%
O=C(N/N=C/c1ccc(O)cc1O)C(=O)N/N=C/c1ccc(O)cc1O	63.6% (active)
O=[N+]([O-])c1cccc(S(=O)(=O)Nc2nc3ccccc3nc2Nc2cccc(S(=O)(=O)N3CCCCC3)c2)c1	-17.1%

Structure (SMILES)	inhibition
O=c1c2ccccc2nc(/C=C/c2cccnc2)n1Cc1ccccc1	30.9% (active)
CCOC(=O)c1c(C)oc2c1c(C=NCCC(=O)O)c(O)c1ccccc12	-7.35%
COc1ccc(-c2cc(-c3ccccc3)n3ncnc3n2)cc1	53.7% (active)
COc1ccc2nc(NC(=O)CCc3ccc(OC)c(OC)c3)sc2c1	10.8%
CC(C)(C)c1cc(=O)n(-c2ccccc2)[nH]1	-0.65%
Nc1ccc2nn(-c3cccc4ccccc34)nc2c1	64.5% (active)
Oc1cccc(C=Nc2cccc3ccccc23)c1O	8.55%
Cc1cccn2cc(-c3ccc(S(=O)(=O)N4CCOCC4)cc3)nc12	40.8% (active)
CCOc1ccc(C2Nc3cccc4cccc(c34)N2)cc1OC	-29.6%
COc1ccc(OC)c(S(=O)(=O)NCCc2cn3ccsc3n2)c1	-8.15%
N=c1c(S(=O)(=O)c2ccc(Cl)cc2)cc2c(=O)n3ccccc3nc2n1Cc1ccco1	-23.2%
COc1ccc(/C=C2/SC(=S)N(c3ccc(S(=O)(=O)Nc4nccs4)cc3)C2=O)cc1	-18%
O=C(COc1ccc(Cl)cc1)Nc1nnc(-c2ccc3c(c2)CCCC3)o1	-7.05%
CCOC(=O)c1sc(NC(=O)c2cccc(S(=O)(=O)N3CCc4ccccc43)c2)c(C#N)c1C	-22.4%
C/C(=N\OCc1nc2ccccc2c(=O)n1/N=C/c1cc(C)cc([N+](=O)[O-])c1O)c1ccccc1	-17%
CCCCCCCn1c(NC(=O)CC)nc2ccccc21	4.3%
Cc1nn2c3c(cnc2c1-c1ccc(Cl)cc1)C(=O)CC(c1ccco1)C3 (stereo not drawn)	-0.9%
Cc1cc2n(n1)SC(Nc1cccc3ccccc13)N2 (stereo not drawn)	-6.45%
O=C1N(c2ccc(Cl)c(Cl)c2)CN(Cc2ccccc2)CN1n1cnnc1	13.3%
O=C(Nc1ccc2oc(=O)ccc2c1)c1ccc(-c2cccc(Cl)c2)o1	12.1%
COc1ccccc1NC(=O)Cn1nc(C)n2cccc2c1=O	-4.55%
